Rows were chosen to be rich in hits. Some 21% of all compounds tested hit in one or more screens of this group.
ELG1 DNA repair: inhibitors of ELG1-dependent DNA repair in HEK293T cells; HEK293T ELG1-luciferase reporter, luminescence, 16 h; DNA damage induced by 5-fluorouridine; Potency, µM (doses to about 46.1 µM), inactives show top-dose activity change, negative = inhibition, hits mostly inhibitors; 330,000 tested, 2.3% active; AID 504467; further: potency means the concentration at half of the fitted maximal effect; nearly all actives have a fitted effect of over 55% in size
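Quantitative HTS, concentration-response format. 2,000 cells/well co-treated with 5-fluorouridine and compound, 16 hr in 5% CO2 at 37 °C; ONE-Glo luminescence read after 30 min.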
TDP1 cell CPT: DT40-hTDP1 cell growth loss with CPT | chicken DT40 Tdp1-/-;hTDP1 cells + 20 nM CPT, ATP luminescence, 48 h | Potency, µM (doses to about 46.2 µM), for the others: at the top dose activity change, negative = growth inhibition, usual class: inhibitors | 420,000 tested, 12% active | AID 686979; further: potency means the concentration at half of the fitted maximal effect; nearly all actives have a fitted effect of over 55% in size
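Chicken DT40 Tdp1-/- cells stably complemented with human TDP1 were seeded at 400 cells/well in medium containing 20 nM camptothecin, exposed to pin-transferred compounds, and grown at 37 °C for at least 48 hr. Viability was read as ATP luminescence.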
DT40 TDP1 no CPT: qHTS for Inhibitors of human tyrosyl-DNA phosphodiesterase 1 (TDP1): qHTS in cells in absence of CPT | 420,000 tested, 15% active | AID 686978, 2013 | Potency, µM (titrated, usually from 46.2 µM), for inactives: at the top dose activity change, negative = growth inhibition, hits mostly inhibitors | DT40 Tdp1-/- hTDP1 cells, no CPT, ATP luminescence, 48 h; further: potency means the concentration at half of the fitted maximal effect; nearly all actives have a fitted effect of over 55% in size
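Luminescent ATP content (CellTiter-Glo) served as the growth readout. Knockout chicken DT40 cells expressing human TDP1 were exposed to compounds without camptothecin for a minimum 48 hr at 37 °C.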
Gal4-VP16 FLuc: Gal4-VP16 reporter inhibition counter-screen; Potency, µM (series often up to 53.6 µM), for the others: at the highest dose activity, negative = inhibition, usual class: inhibitors; 310,000 tested, 3.5% active; AID 2546; Drosophila S2 Gal4-VP16 UAS-luciferase, luminescence, 20 h;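 further: Gal4-VP16 expression switched on by copper sulfate through the metallothionein promoter; potency means the concentration at half of the fitted maximal effect; nearly all actives have a fitted effect of over 50% in size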
IL1B secr inh: inflammasome signaling inhibition, IL-1 beta readout; activity change, % at 57.5 µM; AID 743279; THP-1 LPS/ATP IL-1B secretion, AlphaLISA, 16 h; hits give low values; 360,000 tested, 4.7% active; in the data active means activity change below about -50%; inconclusive means mostly about -30% to -49%
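Secreted IL-1B measured by AlphaLISA bead assay after 16 h compound exposure of THP-1 cells; compounds (final up to 57.5 uM) added 1 h before LPS (250 ng/mL) and ATP (1.25 mM) stimulation; lower signal means less secretion.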
RORgamma inh: inhibitors of mouse ROR gamma transcriptional activity. P51450. Drosophila S2 Gal4-RORgamma UAS-luciferase reporter, 20 h. 310,000 tested, 5.4% active. Potency, µM (series often up to 53.6 µM), inactives show top-dose activity change, negative = inhibition, actives largely listed as inhibitors; further: potency means the concentration at half of the fitted maximal effect; nearly all actives have a fitted effect of over 60% in size
Target sequence (P51450 whole entry, looked up, the tested form may be a part): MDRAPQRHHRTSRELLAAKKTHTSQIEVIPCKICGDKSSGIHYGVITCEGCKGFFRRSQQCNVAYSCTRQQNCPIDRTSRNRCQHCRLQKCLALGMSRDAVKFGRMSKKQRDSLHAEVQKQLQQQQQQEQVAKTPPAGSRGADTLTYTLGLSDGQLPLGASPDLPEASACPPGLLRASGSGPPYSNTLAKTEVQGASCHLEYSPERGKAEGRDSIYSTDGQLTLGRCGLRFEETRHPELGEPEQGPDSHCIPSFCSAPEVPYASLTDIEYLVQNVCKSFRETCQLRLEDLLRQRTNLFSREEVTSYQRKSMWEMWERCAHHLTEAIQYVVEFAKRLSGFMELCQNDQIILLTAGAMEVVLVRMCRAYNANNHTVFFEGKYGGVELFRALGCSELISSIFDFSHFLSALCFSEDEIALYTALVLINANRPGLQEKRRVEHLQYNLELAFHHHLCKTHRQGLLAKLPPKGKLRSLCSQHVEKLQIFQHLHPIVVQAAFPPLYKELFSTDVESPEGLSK
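ROR gamma transcriptional activity was tracked as Gal4-UAS luciferase output in stably transfected Drosophila Schneider cells, with compound added 1 hr before 700 uM copper sulfate induction and a 20 hr ambient-temperature incubation.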
Active calls of the source: *; ? = inconclusive; nt = no result given. Unless noted, the call rests on the fitted dose curve; in most records, active means well fitted curve in the direction sought with a large enough effect; inconclusive means small, poorly fitted or top-dose-only effect, or another doubt; inactive means no such curve, though single readings can be large; an effect the other way counts as inactive or inconclusive. On the % scale 0 is the no-effect control and ±100 the full control effect.

SMILES	ELG1 DNA repair	TDP1 cell CPT	DT40 TDP1 no CPT	Gal4-VP16 FLuc	IL1B secr inh	RORgamma inh
N#CCCCS(=O)(=O)c1nnnn1C1CCCCC1	nt	nt	nt	-8%	nt	16%
CCC(=O)NC(c1cc(Cl)c2cccnc2c1O)C(C)C (stereo not given)	8.2µM*	nt	nt	nt	nt	nt
O=C1CC(NS(=O)(=O)c2cc(F)ccc2F)CN1c1ccc2c(c1)OCCO2 (stereo not given)	11%	-18%	-20%	nt	3	nt
COc1cccc(CNc2ccc(N3CCCCC3)cc2)c1OC	0%	26µM*	?	?	-3	?
COc1ccccc1CNC(=O)COC(=O)c1cc(=O)c2ccccc2o1	1%	-14%	18%	nt	27	nt
CCOC(=O)c1cnc(-n2nc(C)cc2C)nc1NNc1cc(-c2ccccc2)nc(C)n1	?	nt	nt	0.1µM*	nt	0.089µM*
COc1ccc2c(=O)cc(-c3ccncc3)oc2c1OC	nt	?	?	nt	-96*	nt
CCOCCc1nn2c(=O)cc(COC(=O)c3ccccc3NC(=O)c3ccc(C)cc3)nc2s1	nt	-17%	5%	nt	nt	nt
CCOC(=O)c1cc(-c2ccccc2)sc1NC(=O)C(C)OC(=O)c1cccnc1Cl (stereo not given)	-21%	23µM*	23µM*	-3%	0	28%
CN(C(=O)c1cccc(NC(=O)c2ccccc2)c1)C1CCCCC1	-11%	?	10%	-15%	-2	23%
CCn1c(=O)c2cc(C(=O)Nc3cc(C)on3)sc2c2ccccc21	24%	11%	?	2%	?	-11%
CN(CC(=O)NC(=O)NCc1ccccc1)CC(=O)Nc1ccc(Cl)c(C(F)(F)F)c1	1%	18µM*	21µM*	nt	-89*	nt
O=C(COC(=O)/C=C/c1cccc(F)c1)NNC(=O)c1ccccc1	2%	5%	8%	2%	-15	-18%
Cc1ccc(C)c(-n2[nH]c3c4c(ccc3c2=O)C(=O)c2ccccc2C4=O)c1	-5%	?	?	-23%	-7	6.3µM*
O=C(CN1C(=O)C2C3CCC(C3)C2C1=O)OCC(=O)c1ccc(Br)cc1 (stereo not given)	8%	-18%	-1%	3%	2	10%
CS(=O)(=O)Nc1cccc(-c2cnc3ccccc3n2)c1	?	-6%	21µM*	1%	-14	2%
CCN(CC(=O)Nc1cccc(Br)c1)Cc1nc2ccccc2c(=O)[nH]1	-2%	5.2µM*	4.6µM*	7.1µM*	9	4µM*
COc1ccccc1C(=O)NC(=S)Nc1ccc(Cc2ccncc2)cc1	-18%	?	18µM*	-15%	29	?
CCC1CN(C(=O)Nc2cccc3c2CCCC3)c2cc(Cl)ccc2O1 (stereo not given)	nt	?	21µM*	nt	nt	nt
c1coc(CNc2nc3nonc3nc2NCc2ccco2)c1	0%	?	?	13µM*	24	0%
Cc1c(OCC(=O)NCc2ccccn2)ccc2c(-c3ccccc3)cc(=O)oc12	-1%	-4%	?	1%	6	-2%
CCOC(=O)CNC(=O)O[C@H]1C(=O)c2ccc(OC)cc2O[C@@H]1c1ccc2c(c1)OCO2	nt	nt	nt	22%	nt	17%
O=C(COc1cccnc1[N+](=O)[O-])NCc1ccccc1	?	1%	23%	-1%	0	-4%
Cc1ccc(C(=O)NCC2(c3ccccc3)CCCC2)cc1	-2%	12µM*	12µM*	0%	-11	27%

Compound activity from PubChem.
